Only some compounds are listed: those with a hit (about 3.8% of all), similar ones and a draw of the others.
A549 tox-1: Nrf2 qHTS screen for inhibitors: counterscreen for cytotoxicity | A549 ARE-Fluc cells, CellTiter-Fluor viability, 18-24 h | Potency, µM (titrated, usually from 46 µM), for inactives: top-dose activity change, negative = cytotoxicity, usual class: inhibitors | AID 504648, 2011 | actives 0.16% (n = 390,000); note: % is set by controls: 0 for no effect and ±100 for the full control effect
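Cytotoxicity counterscreen: CellTiter-Fluor fluorescence was measured in A549 ARE_Fluc cells after 18-24 h of compound exposure in a concentration series. The subsequent BugLite luminescent read reports ARE-luciferase activity.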
ATXN2 expr inh: Primary qHTS for Inhibitors of ATXN expression; HEK-293 ATXN2-luciferase reporter, luminescence, 24 h; Potency, µM (top dose mostly 57 µM), without a hit: top-dose activity change, negative = inhibition, actives largely listed as inhibitors; actives 0.72% (n = 360,000); AID 1745845, 2022; note: % is set by controls: 0 for no effect and ±100 for the full control effect; nearly all actives have a fitted effect of over 55% in size
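qHTS (up to 57 uM final) was run with 24 h compound exposure of reporter cells at 37 °C. Each well was multiplexed: SteadyGlo luminescence measured ATXN2-luciferase expression after a fluorogenic Gly-Phe-AFC viability readout (25 uM final).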
TGFb inhibitor: qHTS for Inhibitors of TGF-b. HepG2 CAGA-GFP TGF-b/SMAD3 reporter, GFP fluorescence, 18 h; TGF-beta stimulated, 500 pg/mL final. Potency, µM (doses to about 46.1 µM), inactives show top-dose activity, negative = inhibition, actives largely listed as inhibitors. actives 1.2% (n = 410,000); note: % is set by controls: 0 for no effect and ±100 for the full control effect; nearly all actives have a fitted effect of over 65% in size
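Per well, imaged GFP fluorescence of HEPG2 CAGA-GFP cells gives the signal; cells get compound, then TGF-beta (500 pg/mL final), 18 h at 37 degrees C; %Activity versus -TGF-beta and +DMSO controls.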
ATXN viability: Viability Counterscreen for Primary qHTS for Inhibitors of ATXN expression. S2 cells (HEK-293 line with an ATXN2-luciferase reporter) viability, CellTiter-Fluor protease fluorescence, 24 h. Potency, µM (titrated, usually from 56.7 µM), actives largely listed as cytotoxic. actives 0.49% (n = 400,000). AID 651635, 2014; note: nearly all actives have a fitted effect of over 40% in size
HepG2 tox-1: qHTS for Inhibitors of TGF-b: Cytotox Counterscreen. HepG2 CAGA-GFP viability, ATP luminescence, 18 h. Potency, µM (series often up to 46.1 µM), inactives show top-dose activity change, negative = cytotoxicity, hits mostly cytotoxic. actives 0.76% (n = 410,000). AID 588856, 2011
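HepG2 CAGA-GFP cells (1000/well, DMEM with 1% FBS) received compound, then TGF-beta at 500 pg/mL final, and were incubated 18 hours at 37 degrees C. Viability was read by CellTiter-Glo luminescence. Media-only wells were set as complete cell-killing and DMSO as no toxicity.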
Nrf2 block: Nrf2 qHTS screen for inhibitors; A549 ARE-Fluc reporter, luciferase luminescence, 18-24 h; Potency, µM (highest dose often 46 µM), for inactives: top-dose activity change, negative = inhibition, most hits filed as inhibitors; AID 504444, 2011; actives 2.1% (n = 360,000); note: % is set by controls: 0 for no effect and ±100 for the full control effect; nearly all actives have a fitted effect of over 60% in size
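Quantitative HTS in A549 cells stably bearing an antioxidant response element-firefly luciferase construct. Inhibition of Nrf2-driven transcription was scored by luminescence after 18-24 h of compound exposure at 37 °C.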
FLuc counter 3: Nrf2 qHTS screen for inhibitors: Purified Fluc Biochemical Counterscreen for Hit Validation | shares compounds with Nrf2 block | actives 4% (n = 1,400) | Potency, µM (highest dose often 57.5 µM), for inactives: at the top dose activity change, negative = inhibition, hits mostly inhibitors | purified firefly luciferase, luminescence inhibition; note: % is set by controls: 0 for no effect and ±100 for the full control effect; nearly all actives have a fitted effect of over 65% in size
Target sequence (P08659 whole entry, looked up): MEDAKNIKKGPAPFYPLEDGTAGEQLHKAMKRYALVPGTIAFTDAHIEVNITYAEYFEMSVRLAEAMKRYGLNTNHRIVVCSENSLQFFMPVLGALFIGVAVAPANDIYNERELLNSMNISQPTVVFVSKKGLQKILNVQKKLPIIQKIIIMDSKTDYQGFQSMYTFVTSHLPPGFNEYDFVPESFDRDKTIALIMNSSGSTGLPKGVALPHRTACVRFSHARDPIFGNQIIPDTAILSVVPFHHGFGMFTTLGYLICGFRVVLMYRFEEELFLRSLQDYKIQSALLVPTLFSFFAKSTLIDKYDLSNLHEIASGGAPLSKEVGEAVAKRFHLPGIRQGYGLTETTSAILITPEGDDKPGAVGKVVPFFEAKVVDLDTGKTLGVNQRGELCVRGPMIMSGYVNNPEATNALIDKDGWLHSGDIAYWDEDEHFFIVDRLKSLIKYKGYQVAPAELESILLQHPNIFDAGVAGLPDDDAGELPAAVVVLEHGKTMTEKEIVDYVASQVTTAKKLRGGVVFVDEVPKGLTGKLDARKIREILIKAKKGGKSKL
A549 tox-2: Nrf2 qHTS screen for inhibitors: A549 ARE-Fluc Cytotoxicity Counterscreen for Hit Validation; shares compounds with Nrf2 block; A549 ARE-Fluc cells, cytotoxicity counterscreen; Potency, µM (highest dose often 46.1 µM), for the others: top-dose activity change, negative = cytotoxicity, usual class: inhibitors; actives 2% (n = 1,400); AID 720523, 2013;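 note: cells exposed to compounds for 18 to 24 hours; % is set by controls: 0 for no effect and ±100 for the full control effect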
Nrf2 ARE inh: Nrf2 qHTS screen for inhibitors: Nrf2 A549 ARE-Fluc Confirmation Assay for Hit Validation; AID 720524, 2013; actives 74% (n = 1,400); shares compounds with Nrf2 block; Potency, µM (series often up to 46.1 µM), inactives show top-dose activity change, negative = inhibition, most hits filed as inhibitors; A549 ARE-firefly luciferase reporter, luminescence; note: % is set by controls: 0 for no effect and ±100 for the full control effect; nearly all actives have a fitted effect of over 65% in size
TGFb confirm: qHTS for Inhibitors of TGF-b: Confirmation of Cherry Picks | shares compounds with TGFb inhibitor | HepG2 CAGA-GFP TGF-b reporter, GFP fluorescence, 18 h; cells stimulated with TGF-beta, 500 pg/mL | Potency, µM (doses to about 46.1 µM), inactives show top-dose activity, negative = inhibition, hits mostly inhibitors | actives 63% (n = 1,600) | AID 720534, 2013; note: % is set by controls: 0 for no effect and ±100 for the full control effect; nearly all actives have a fitted effect of over 65% in size
HepG2 tox-2: qHTS for Inhibitors of TGF-b: Cytotox Counterscreen for Cherry Picks | actives 27% (n = 1,600) | HepG2 CAGA-GFP viability, ATP luminescence, 18 h; cells stimulated with TGF-beta, 500 pg/mL | AID 720535, 2013 | Potency, µM (series often up to 46.1 µM), without a hit: at the top dose activity, negative = cytotoxicity, actives largely listed as inhibitors | shares compounds with TGFb inhibitor; note: % is set by controls: 0 for no effect and ±100 for the full control effect; nearly all actives have a fitted effect of over 70% in size
TGFb CCL64 inh: qHTS for Inhibitors of TGF-b: CCL64 Cells Orthogonal Assay for Cherry Picks; shares compounds with TGFb inhibitor; CCL64 CAGA-GFP reporter, TGF-b stimulated, GFP fluorescence, 18 h; Potency, µM (top dose mostly 46.1 µM), without a hit: at the top dose activity, negative = inhibition, actives largely listed as inhibitors; actives 41% (n = 1,600); AID 720536, 2013; note: nearly all actives have a fitted effect of over 65% in size
TGFb COP inh: qHTS for Inhibitors of TGF-b: Hit Validation in HepG2 Cells using COP promoter. HepG2 COP-GFP TGF-b reporter, GFP fluorescence, 18 h; cells stimulated by added recombinant TGF-beta. Potency, µM (highest dose often 46.1 µM), for inactives: top-dose activity, negative = inhibition, hits mostly inhibitors. AID 720537, 2013. actives 3% (n = 1,600). shares compounds with TGFb inhibitor; note: nearly all actives have a fitted effect of over 70% in size
Active calls of the source: *; i = inactive; ? = inconclusive; / = no result given; [ ] = dose if it differs, or a comment. Calls come from the whole dose curve; as a rule, active = well fitted curve in the direction sought with a large enough effect; inconclusive = small, poorly fitted or top-dose-only effect, or another doubt; inactive = no such curve, though single readings can be large; an effect the other way counts as inactive or inconclusive. Potency is the fitted concentration of half-maximal effect.

SMILES	A549 tox-1	ATXN2 expr inh	TGFb inhibitor	ATXN viability	HepG2 tox-1	Nrf2 block	FLuc counter 3	A549 tox-2	Nrf2 ARE inh	TGFb confirm	HepG2 tox-2	TGFb CCL64 inh	TGFb COP inh
CCOc1ccc(S(=O)(=O)N2CCN(CC(O)COc3cccc([N+](=O)[O-])c3)CC2)cc1 (stereo not given)	-13%	-26%	?	i	-28%	?	/	/	/	?	-13%	?	19%
Cc1occc1C(=O)Nc1cccc([N+](=O)[O-])c1C	-1%	1%	14%	i	2%	-7%	/	/	/	/	/	/	/
Cc1ccc(Cl)cc1N1CCN(C(=O)c2cc3c(=O)[nH]c4ccccc4c3n2C)CC1	-20%	-30%	?	?	-28%	4.1µM*	2%	-25%	?	?	?	-14%	20%
CC(=O)Nc1cn(-c2ccccc2)nc1-c1ccccc1	0%	-19%[11.3 µM]	-2%	i	-9%	-7%	/	/	/	/	/	/	/
O=C(NCc1ccco1)c1nc2c(nnn2Cc2ccccc2Cl)c(=O)[nH]1	?	16µM*	2.8µM*	?	-34%	4.6µM*	-6%	?	6.5µM*	5.8µM*	?	8.2µM*	27%
CC(=O)N1c2ccc(S(=O)(=O)N3CCC(C(=O)Nc4cccc(C(F)(F)F)c4)CC3)cc2CC1C (stereo not given)	-16%	?	11µM*	i	-19%	4.6µM*	2%	-11%	12µM*	16µM*	?	-23%	-8%
O=S(=O)(c1cc(F)ccc1F)N1CCN(c2ncccn2)CC1	3%	4%	0%	i	0%	-18%	/	/	/	/	/	/	/
COc1ccc(NS(=O)(=O)c2ccc(OC)c(N(C)S(=O)(=O)c3ccc(Cl)cc3)c2)cc1	?	?	10µM*	?	-26%	7.3µM*	-10%	?	8.2µM*	7.3µM*	?	?	37%
COc1ccc(CCNC(=O)c2cc(-c3ccc(C)cc3)nc3n[nH]c(-c4ccc(F)cc4)c23)cc1OC	4%	-18%	5%	i	-18%	/	/	/	/	/	/	/	/
Cc1ccc(-c2nc3ccccc3[nH]2)cc1NC(=O)COc1ccc(Cl)cc1Cl	-14%	6%	-34%	i	-32%	15%	/	/	/	/	/	/	/
O[C@@H]1[C@@H](O)C=C2CCN3Cc4cc5c(cc4[C@H]1C23)OCO5 (stereo not given in full)	?	3.5µM*	3.5µM*	?	2%	6.5µM*	1%	?	7.3µM*	0.92µM*	?	1.3µM*	22%
O=C1Cc2c([nH]c3ccc([N+](=O)[O-])cc23)-c2ccccc2N1	?	?	0.5µM*	?	21%	2.3µM*	-21%	?	2.3µM*	0.16µM*	0.29µM*	1.3µM*	-11%
CCc1ccc(S(=O)(=O)Nc2ccc3[nH]c(=O)sc3c2)cc1	2%	/	4%	/	-23%	/	/	/	/	/	/	/	/
COc1cc(/C=C2\COC/C(=C\c3cc(OC)c(OC)c(OC)c3)C2=O)cc(OC)c1OC	9%	3.2µM*	0.63µM*	?	3.5µM*	5.8µM*	-1%	2%	0.12µM*	1.3µM*	1.3µM*	1.3µM*	52%
C/C(=N\NC(=O)COc1ccccc1-c1ccccc1)c1ccccn1	?	?	11µM*	/	-18%	4.6µM*	0%	-7%	1.3µM*	9.2µM*	?	?	-8%
COc1ccc(OCC(=O)OCc2cc(=O)n3cc(C)sc3n2)cc1	11%	2%	0%	i	-13%	15%	/	/	/	/	/	/	/
Cc1ccc(-c2csc(Cc3nc(-c4cc5ccccc5oc4=O)cs3)n2)cc1	-3%	-19%	?	i	-16%	4.6µM*	-1%	-4%	7.3µM*	?	-16%	5%	-1%
COc1ccc2c(c1)CC(C(=O)NCCN1CCN(c3cccc(Cl)c3)CC1)CO2 (stereo not given)	-3%	-30%	-10%	?	-26%	/	/	/	/	/	/	/	/
c1ccc(C[n+]2cccc3c4ccccc4ccc32)cc1	?	?	?	i	-35%	?	0%	-11%	/	/	/	/	/

Bioassay records from PubChem BioAssay.
